Bioassay records as filed in PubChem.
A selection: hits, their analogues and other compounds. The true share with any hit is near 1.2%.
Phagocytosis inh: inhibitors of macrophage phagocytosis, primary screen, imaging, J774A.1 cells, IgG beads; J774A.1 macrophage IgG-bead phagocytosis; inhibition, % at 5 µM; hit rate 0.07% among 110,000; AID 1029, 2008;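 active = inhibition above the mean of the plate negative controls plus 5 SD, cut at about 13% in these data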;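 note: phagocytic index as fraction of beads internalized from green versus red external bead signal; plate controls were DMSO negative control for no effect and cytochalasin-D positive control for full effect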
cytoskel mod: modifiers of F-actin cytoskeleton organization, primary screen, imaging, HUVEC, phalloidin staining, high-content imaging; inhibition, % at 2 µM; hit rate 0.18% among 91,000; HUVEC TNFa F-actin phalloidin imaging;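 active = inhibition above the batch mean plus 3 SD and confirmed as a hit by visual image inspection, cut at about 30% in these data, passing the limit was not always enough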
SDO1 yeast rescue: growth rescue of sdo1-depleted yeast, primary screen, S. cerevisiae, bone marrow failure model; S. cerevisiae sdo1-depleted JHY4D growth rescue, OD600 30 h; hits give high values; pdr5 snq2 efflux-pump mutant strain; hit rate 0.21% among 140,000; z-score at 10 µM;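 active = z-score above 3 at both the 24 hr and the 30 hr optical density reads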;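 note: z-score against mean and SD of all compound wells on the same plate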
E-sel TNF inh: E-selectin induction blockers in HUVEC – imaging, immunofluorescence, high content, primary screen | HUVEC TNFa-induced E-selectin immunofluorescence | inhibition, % at 2 µM | hit rate 0.71% among 120,000 | AID 1246, 2008;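 active = inhibition above the batch mean plus 3 SD, and confirmed as a hit on visual image review, cut at about 43% in these data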;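 note: 0% = TNF-stimulated DMSO wells and 100% = unstimulated control wells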
VCAM1 TNFa inh: inhibitors of TNFa-induced VCAM1 expression, primary screen, imaging, HUVEC, TNFa stimulus, immunofluorescence; inhibition, % at 2 µM; hit rate 0.48% among 95,000; HUVEC TNFa-induced VCAM-1 immunofluorescence, high-content imaging; AID 802, 2007;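 active = inhibition above the batch mean plus 3 SD, with images confirmed as a hit by eye, cut at about 37% in these data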;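 note: 0% = TNF-stimulated DMSO wells and 100% = unstimulated control wells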
HUVEC tox TNFa: cytotoxicity in TNFa-stimulated HUVEC, primary screen, cytotoxicity control for VCAM1 expression modulator project, imaging, Hoechst nuclei count | HUVEC TNFalpha-stimulated, Hoechst cell count | cell count reduction, % at 2 µM | hit rate 0.17% among 93,000;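 active = cell count reduction exceeding the screen mean by over 5 SD, scaled to untreated wells per plate, cut at about 78% in these data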;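 note: cells counted after 24 h of TNF alpha exposure following the 1 h pretreatment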
Starred values were filed as active, the others as inactive; nt = no result given.

SMILES	Phagocytosis inh	cytoskel mod	SDO1 yeast rescue	E-sel TNF inh	VCAM1 TNFa inh	HUVEC tox TNFa
O=C(NCC1CCCO1)c1ccc(C(=O)NCC2CCCO2)cc1 (centres undefined)	-1	nt	1.1	-1	nt	nt
Cc1ccc(NC(=S)N(Cc2ccc(Cl)cc2)Cc2ccc(C(=O)O)cc2)cc1Cl	nt	nt	nt	-10	nt	nt
CCOC(=O)C(CC)n1nc(C)n2c(cc3sccc32)c1=O (centres undefined)	3	nt	nt	46*	nt	nt
O=C(CCCNC(=O)/C(=C/c1ccccc1F)NC(=O)c1ccccc1)OCc1ccccc1	-7	nt	-0.14	nt	nt	nt
O=C(O)CCc1ccc(-c2ccc(Br)cc2)o1	-1	-22	0.39	nt	12	-4
Cc1ccc(S(=O)(=O)Nc2cc(C(=O)NCCN(C)C)ccc2N2CCCCC2)cc1	0	-10	-0.4	nt	19	-26
COc1ccc(S(=O)(=O)Nc2cccc(S(=O)(=O)N3CCCCCC3)c2)cc1	1	nt	-0.68	71*	nt	nt
NC(=O)c1cc(N2C(=O)C=CC2=O)ccc1Cl	2	2	0.72	51*	1	0
CCOC(=O)CCCn1nc(C)n2c(cc3sccc32)c1=O	nt	8	-0.21	8	-19	-13
C=CCN1C(c2cccc(C(F)(F)F)c2)=CS/C1=C(/C#N)c1nnc(N2CCOCC2)n1-c1ccccc1	-5	nt	-1.2	72*	nt	nt
Cc1cc(N2CC(C)OC(C)C2)n2cc(-c3ccccc3)nc2n1 (centres undefined)	nt	nt	nt	8	nt	nt
O=C(NCCc1ccccc1)C1CCC(CNS(=O)(=O)c2cccs2)CC1 (centres undefined)	nt	nt	nt	14	nt	nt
Oc1ccccc1C1=Nc2ncnn2C(c2ccccc2)C1 (centres undefined)	-1	nt	0.25	96*	nt	nt
Cc1ccc(Nc2nc(-c3c(C)nc4ccccn34)cs2)cc1	nt	-70	-0.88	1	93*	75
Cc1cccnc1NC(=O)C12CCC(C)(C(=O)O1)C2(C)C (centres undefined)	nt	0	2.1	-17	-17	4
Cc1c(C(=O)OCC(C)C)[nH]c2c1C(=O)CC(c1ccco1)C2 (centres undefined)	2	21	-0.91	nt	67*	64
COc1ccc(NC(=O)c2ccc(CNc3c(NC4CCCCC4)c(=O)c3=O)cc2)cc1OC	0	11	-2	72*	-5	-15
O=C(COc1ccc(/C=N/NC(=O)c2ccccc2)cc1)Nc1ccc([N+](=O)[O-])cc1	nt	16	0.48	5	-2	-13
O=C(CSc1cccc(C(F)(F)F)c1)Nc1cc(S(=O)(=O)N2CCCC2)ccc1Cl	6	nt	0.26	nt	nt	nt
CCOC(=O)CCC(NC(=O)CCCCCCCC(=O)NC(CCC(=O)OCC)C(=O)OCC)C(=O)OCC (centres undefined)	-11	nt	0.7	nt	nt	nt
Cc1nccn1-c1ccc(C(F)(F)F)cc1NC=O	-1	73*	1.1	3	-4	-5
O=c1[nH]c2cccnc2n1Cc1ccccc1	nt	35*	-0.24	-9	-8	-10
O=C(CCCn1c(=O)[nH]c2cc(Cl)ccc2c1=O)NCCCN1CCCC1	0	-2	1.4	3	-9	-13
O=C1CC(N2CCN(Cc3ccc4c(c3)OCO4)CC2)C(=O)N1Cc1ccc(N2CCCC2=O)cc1 (centres undefined)	nt	32	-0.32	nt	80*	92*
Cc1ccc(S(=O)(=O)Nc2cc(C(=O)NCCN3CCCC3)ccc2N2CCCCC2)cc1	nt	-20	-0.4	nt	74*	88*
SMILES	Phagocytosis inh	cytoskel mod	SDO1 yeast rescue	E-sel TNF inh	VCAM1 TNFa inh	HUVEC tox TNFa
COCCOC(=O)c1[nH]c2c(c1C)C(=O)CC(c1cc(OC)ccc1OC)C2 (centres undefined)	0	nt	0.18	-14	nt	nt
CC(C)(C)OC(=O)N1CCN(c2ccc([N+](=O)[O-])cc2)CC1	nt	nt	nt	-17	nt	nt
CCCCOc1ccc(-c2nnn(C(C)(C)C(=O)OC)n2)cc1	-1	10	0.88	4	-3	-2
O=C(NCCCN1CCOCC1)/C(=C/c1cccnc1)NC(=O)c1ccccc1	nt	nt	nt	0	nt	nt
CCOC(=O)N1CCN(C(=O)C2CCN(S(=O)(=O)c3cc(OC)ccc3OC)CC2)CC1	nt	nt	nt	72*	nt	nt
COc1ccc(C(=O)Nc2cc(C(=O)c3ccccc3)c(C)oc2=O)cc1	1	-28	0.3	nt	3	-5
CCCCOc1ccc(-c2nnn(C(C)C(=O)OCC)n2)cc1 (centres undefined)	-2	-98	0.2	66*	14	-9
CC(Cl)C(=O)NNC(=O)CNS(=O)(=O)c1ccccc1 (centres undefined)	nt	nt	nt	-2	nt	nt
O=C(CCNC(=O)Cn1ccc2ccccc2c1=O)NCCc1ccc(Cl)cc1	-6	nt	0.78	-18	nt	nt
CCOC(=S)SCC(=O)N1CCc2cc(OC)ccc2C1C1C(=O)CCCC1=O (centres undefined)	0	nt	-0.14	7	nt	nt
